# Data from ChEMBL document CHEMBL4888484, “Replenishing the malaria drug discovery pipeline: Screening and hit evaluation of the MMV Hit Generation Library 1 (HGL1) against asexual blood stage Plasmodium falciparum ,using a nano luciferase reporter read-out” (2022).
# The whole screen tested about 4,800 compounds, of which about 420 (8.8%) showed an effect of 50% or more. For the sample, strong results were picked, then their nearest neighbours and some compounds at random.
# Test system: Plasmodium falciparum
# Assay: Confirmatory screen in NF54 nanoGlo assay, in single point, at 2uM, 72h
# Type: functional, Erythrocyte
# Settings: timepoint 72 hour
row,Compound,% Inhibition [%]
1,CC[C@H]1Cn2c(C(=O)N3CCN(C(=O)c4ccco4)CC3)cc3c(Cl)ccc(c32)O1,-17
2,Cc1nc(N)nc(C)c1C(=O)Nc1ccc(Nc2ncccn2)cc1,46
3,Cn1ncnc1CCNC(=O)NC(C1CCCC1)C1CCCC1,1
4,COc1ccc(OC)c(CN2C(=O)c3cc4c(OC)ccc(OC)c4n3C[C@]2(C(=O)NC2CCCCCC2)c2ccccc2)c1,18
5,CN(C)c1nc(CN2CCC[C@H](c3n[nH]c(-c4ccccc4)n3)C2)ns1,-1
6,Clc1ccc(NC2(c3noc([C@@H]4CCCCO4)n3)CCC2)cc1,5
7,COc1cc(Cl)c(C)cc1NC(=O)c1cc(=O)n(-c2ccc(C)cc2)[nH]1,-8
8,CC[n+]1c(/C=C/N(C)c2ccccc2)oc2ccccc21,80
9,N/C(CC(=O)Nc1cccc(Cl)c1)=N/O,-4
10,Cc1cccc(CC(=O)N[C@@H](C)CCC(=O)O)c1,4
11,COc1ccc(C2=CN(CC(=O)c3ccc(Cl)cc3)C3=CCCCCN23)cc1,47
12,Cc1ccc(CNCCC2=CCCCC2)cc1,-2
13,N#Cc1c(CN2CCOCC2)cc(=O)n2c1[nH]c1ccccc12,-4
14,COc1ccc(C(=O)N(C(=O)c2ccc(OC)cc2)c2c3c(nc4ccccc24)CCCC3)cc1,72
15,Cc1cnc(C2CCC2)n1CCNS(=O)(=O)c1ccccc1,-4
16,Cc1nnc([C@@H]2COCCN2Cc2csc(C)c2)o1,0
17,CCc1cc(C(=O)N(CC)c2ccccc2)c2c(C)noc2n1,-7
18,COc1ccc(-c2cc(C[C@H]3CNCC[C@H]3CC(=O)Nc3ccccc3)no2)cc1,-7
19,CNC(=O)[C@@H]1C[C@H](NCc2cc(OC)c(OC)c(OC)c2)CN1CC(c1ccccc1)c1ccccc1,63
20,Cc1ncccc1C(=O)Nc1cccc(Oc2cccnn2)c1,1
21,CC(C)(C)OC(=O)NCC1CCCCC1C(F)(F)F (configuration not stated),0
22,Cc1ccccc1CNC(=O)CN(C(C)C)C1CCOCC1,21
23,COc1ccccc1[C@H]1CC(O)=Nc2c1ncn2-c1cc(F)ccc1F,-3
24,Cc1ccc(C(=O)N2CCC(N3C(=O)[C@H]4CCCN4C3=O)CC2)cc1,-9
25,CNC[C@H]1CCCN1C(=O)c1ccc(-c2noc(C(F)(F)F)n2)cc1,29
26,CC1NC2(C(=O)N(Cc3ccc(F)cc3)c3ccccc32)C2C(=O)N(c3cccc4ccccc34)C(=O)C12 (configuration not stated),4

row,Compound,% Inhibition [%]
1,CN(CC#N)C(=O)c1ccc(Br)cc1Br,-12
2,Cc1nsc(N2CCN(CC(C)O)C(C)C2)n1 (configuration not stated),-4
3,COc1ccccc1CNC(=O)c1nnn(-c2ccc3noc(-c4ccc(Cl)cc4)c3c2)c1C,-1
4,Cn1nc(N)c2cc(C(F)(F)F)ccc21,-2
5,CCOC(=O)c1cn(CC)c2cc(NC3CCCCC3)c(F)cc2c1=O,78
6,Cc1cc(CN2C(=O)NC3(CCCCC3)C2=O)no1,-4
7,Cc1nn(C)c(C)c1OCc1nnc(C2CCC2)n1C,-14
8,NCc1ccc(O)c(Br)c1,2
9,O=C(CC(O)c1cccc(F)c1)NCCC1CCCCO1 (configuration not stated),-1
10,O=C(NC(Cn1ccccc1=O)c1ccccc1)C1CCOC1 (configuration not stated),2
11,CN(C)CCNCc1ccc(Cl)c(Cl)c1,-11
12,CN(CCOc1ccc(Cl)cc1Cl)[C@H]1CCS(=O)(=O)C1,-7
13,CCOC(=O)c1ncn(C2CCN(C(=O)c3cccc(Cn4ccnc4)c3)CC2)c1N,-3
14,Cc1cccc(Oc2nc3ccccc3n3c(=O)n(CC(=O)NCc4ccc(Cl)cc4)nc23)c1C,-10
15,Cn1cc(N)c(Oc2ccc3c(c2)OCO3)n1,0
16,COc1c(Br)cc(Br)cc1C(N)=O,-5
17,COc1cc(N)ccc1OCC(F)F,2
18,Cn1nnc(Cn2nnc(-c3ccccc3)n2)n1,-11
19,Cc1cc(C(=O)NCc2ccco2)nn1C(F)F,-13
20,O=C(Nc1ccccc1)c1ccc(Nc2ncc(-c3cccc(F)c3)cn2)cc1,-3
21,Cc1cc(N)nc(Nc2ccc(Nc3ccccc3)cc2)n1,87
22,Nc1c(-c2ccccc2)nsc1C(=O)NCc1ccc(F)cc1,-2
23,COc1ccc(CCc2nc(NC(=O)c3[nH]nc4c3CCC4)n[nH]2)cc1,-1
24,CCc1ccc(CNC(=O)C2(N3CCOCC3)CCC2)s1,-5
25,CC1CCCC(N2C(=O)c3ccccc3C2NCc2ccccc2)C1C (configuration not stated),0
26,CNC(=O)c1cc(NS(=O)(=O)N2CCCCCC2)ccc1F,-8

row,Compound,% Inhibition [%]
1,O=C(COc1ccc(Cl)cc1)N1CC(n2cnnc2C2CC2)C1,-7
2,COc1cc(OC)nc(-n2nc(C)cc2C(=O)Nc2ccc(Cl)cc2)n1,10
3,CC(C)c1cc(=O)[nH]c(-n2nc(C3CC3)cc2NC(=O)COc2ccc3ccccc3c2)n1,70
4,CCC1CN(CCCN2C(=O)CNC2=O)CCC1c1ccccc1 (configuration not stated),0
5,Cc1ccc2c(c1)c1c(n2S(=O)(=O)c2ccc(C(C)(C)C)cc2)CCCN(C)C1,76
6,c1ccc(C(c2ccccc2)N2CCN(c3nn4cnnc4c4ccccc34)CC2)cc1,65
7,C[C@H](C(=O)NCC1CCN(Cc2ccccc2F)CC1)C1CCOCC1,-6
8,CCOc1ccccc1C(=O)Nc1c(-n2cnnc2)nn(C)c1C,2
9,Cc1c(NS(=O)(=O)c2ccc(Cl)cc2)c(-n2cnnc2)nn1C,-7
10,CCNC(=O)N1CCCC[C@@]1(C)c1noc(-c2ccc(F)cc2)n1,5
11,c1ccc(CC2=NCCc3ccccc32)cc1,65
12,Cc1nn(-c2ncccn2)c2c1[C@@H](c1ccccc1)CC(=O)N2,-16
13,Cc1ncc(CN(C)[C@@H](C)C(=O)Nc2ccc3c(c2)OC2(CCCCC2)O3)s1,-4
14,Cc1cc(C(=O)Nc2ccc3ccccc3c2)co1,-5
15,CCc1cc(C(=O)N[C@@H](C)c2ccccc2)c2c(C3CC3)nn(Cc3ccccc3)c2n1,-6
16,COCCN(c1ccncc1)S(C)(=O)=O,6
17,COc1ccc(C)cc1-n1ccc(C(=O)N2CCCc3c(C(N)=O)cccc32)n1,-11
18,Cc1c([C@@H](NCc2ncccc2O)C(C)C)oc2ccccc12,99
19,COc1cc(=O)[nH]cc1Br,-3
20,Cc1ccc(Cc2nc(N3CCCN(C(=O)c4ccc(C)cc4)CC3)c3cnn(-c4ccccc4)c3n2)cc1,3
21,O=C(Cc1c[nH]c2ccccc12)N[C@H]1CCS(=O)(=O)C1,-4
22,CC(C)CNC(=O)N1CCCC[C@H]1c1noc(COc2ccc(F)cc2)n1,-9
23,CCCC[C@H](CC)C(=O)Nc1cc(C)ccn1,0
24,O=C(N[C@@H]1CN(Cc2ccccn2)CCC[C@H]1O)c1ccc(OCc2ccccc2)cc1,30
25,C[C@@H](CNc1ncc(C(=O)N2CCOCC2)cc1Cl)c1nncn1C,-12
26,OCCNCc1c(Cl)cccc1Cl,-1

row,Compound,% Inhibition [%]
1,N#CC(c1ccc(Cl)cc1)N1N=C(c2ccccc2)CC1c1ccccc1 (configuration not stated),4
2,COc1ccc2c(NC(=O)Cc3c(C)noc3C)n[nH]c2c1,0
3,COc1cc(C(=O)Nc2ccc3sc(NC(=O)c4cc(OC)c(OC)c(OC)c4)nc3n2)cc(OC)c1OC,56
4,O=C(O)Cc1sc(-c2ccc(Cl)cc2)nc1-c1ccc(Oc2ccccc2)cc1,0
5,COc1ccc(F)c(NC(=O)N(CCO)C(C)C)c1,5
6,CCCCn1nc(NC(=O)c2cc(C3CC3)[nH]n2)cc1C,-2
7,COc1ccc(CCc2nnc3n2CCOC3)cc1,-4
8,CC1=NN(c2ccccc2)C(O)C1C(c1ccccc1O)C1C(C)=NN(c2ccccc2)C1O (configuration not stated),-7
9,Cc1ccc(-c2cc(C(=O)Nc3nnc(C(C)C)s3)no2)cc1F,39
10,CCN(CCc1ccncc1)S(=O)(=O)c1ccc(N2C(=O)CCS2(=O)=O)cc1C,6
11,COc1cc([C@@H]2C=C(c3ccc(Cl)cc3)Nc3ncnn32)ccc1OCc1ccc(Cl)cc1,3
12,Nc1cc(C(F)(F)F)c(Br)cc1Br,-16
13,O=S1(=O)NCCCCN1Cc1ccccc1,-6
14,Nc1ccc2c(c1)Oc1cc(N)ccc1OCCOCCOCCO2,-10
15,Clc1ccc(C[n+]2ccc(-c3nc4ccccc4o3)cc2)c(Cl)c1,58
16,Fc1ccc(Nc2nc3c(s2)CCCC3)cc1,-17
17,Cc1ccc(Oc2ccccc2CNC(=O)[C@@H]2CCC(=O)N2)cc1,-6
18,Cc1cccc2c(-c3cc(N)nc(N)n3)c[nH]c12,85
19,O=C(Nc1ccccc1)c1cccc(CN2CCN3CCOC[C@@H]3C2)c1,-5
20,CCN(CC(C)(C)O)C(=O)C1CCCCCC1,-9
21,CCCN(CCC)C(=O)CCC(=O)N[C@]1(C(F)(F)F)CCc2ccccc21,15
22,Cn1cc(-c2noc(Cc3c(F)cccc3Cl)n2)ccc1=O,-1
23,Cc1ccc(-c2cn3c4ccccc4nc3n2CCN2CCN(C)CC2)cc1,2
24,Cc1ccc(S(=O)(=O)N(CC(=O)NC2CCN(C)CC2)c2cccc(Cl)c2)cc1,-7
